Results filed as inconclusive are left out. Active and inactive are the calls of the source. The call rests on the fitted dose curve; in most records, active means well fitted inhibition curve with a large enough effect; inconclusive means small, poorly fitted or top-dose-only effect; inactive means flat fitted curve, though single readings scatter.
Experiment: BET inhibitor-based combinations targeting novel dependencies in MECOM-rearranged (r) AML: AML-191 cell line (AID 2202236; further: nearly all actives have a fitted effect of over 35% in size)
Details: AML-191 viability, CellTiter-Glo luminescence, 48 h; series mostly up to 46 µM
From the text: Ecotropic viral insertion site 1 (EVI1) is located on chromosome 3q26.2 as part of the MECOM (MDS and EVI1 complex) locus. Under normal hematopoiesis, EVI1 is a regulator of hematopoietic stem cell maintenance and self-renewal and EVI1 levels decrease as the cells differentiate. In approximately 5-10% of de novo acute myeloid leukemia (AML) EVI1 is aberrantly expressed, including Chromosomal inv(3)(q21;q26.2) or t(3;3)(q21;q26.2) alterations (MECOM-r) that account for about 50% of AML with EVI1 overexpression 31. AMLs with high levels of EVI1 have a poor prognosis and an overall survival time averaging between 10-14 months. EVI1 overexpression confers resistance in leukemia cells, highlighting the need to develop new targeted therapies for EVI1 overexpressing AMLs.
Here, we performed an unbiased chemical drug screening by evaluating the single agent activity of a collection of 2,480 oncology-focused, approved and investigational drugs (NCATS Mechanism Interrogation Plates, MIPE v5.0) against a panel of seven AML cell lines. These included four MECOM-r cell-lines (AML-191, AML-194, UCSD-AML1 and HNT-34) and three non-MECOM-r AMLs (MV4-11, OCI-AML3 and SET-2). Exploiting the mechanistic redundancy built in the library, we identified target-level sensitivities in MECOM-r AML cells and relative activity as compared to other AML subtypes.
A collection of 2480 mechanistically annotated dugs (MIPE v5.0) was used to screen four 3q26.2 rearranged AML cell lines and three non-3q26.2 rearranged AML cell lines. This library purposely exploits redundancy by including multiple inhibitors of key onco-targets, while simultaneously encompassing mechanistic diversity, targeting more than 800 distinct mechanisms of action. Briefly, cells were seeded in 5 uL of growth media using a Multidrop Combi dispenser into 1536 well white polystyrene tissue culture treated plates (Corning) at a density of 500cells/well. For each cell-line, for each of the 2480 drugs in MIPE v5.0 library, an 11-point dose curve was generated via a 1536 pin-tool. Plates were incubated for 48 hr at standard incubator conditions, covered by a stainless steel gasketed lid to prevent evaporation. Cell viability was determined by luminescence based, Cell Titer Glo assay (Promega). In detail, 3 uL of Cell Titer Glo were added to each well and plates were incubated at room temperature for 15 min with a stainless-steel lid in place. Luminescence readings were taken using a Viewlux (PerkinElmer) with a 2 s exposure time per plate. Compound dose-response curves were normalized to DMSO and empty well controls on each plate. Quantitative drug activity data from dose-response curves was determined utilizing area Under the Curve (AUC) and Z-transformed AUC (Z-AUC, a mean-centering transformation applied to each individual cell-line screened).
Potency means the concentration at half of the fitted maximal effect.

SMILES	Potency
CC(C)c1c2cc(-c3ccnc(NC4CCC(NC5CCOCC5)CC4)n3)ccc2nn1C (stereo not given)	0.166 µM (active)
NC(=O)c1cnc(-c2ccc(C3(N)CCC3)cc2)c(-c2ccccc2)c1	inactive
O=C(Cc1ccc(-c2ccc(OCCN3CCOCC3)cc2)cn1)NCc1ccccc1	0.0934 µM (active)
Cc1ccccc1-n1nc(-c2c(-c3ccc(F)cc3)nn3c2NC[C@@H](CO)C3)ccc1=O	inactive
CCOC(=O)C1=C[C@@H](OC(CC)CC)[C@H](NC(C)=O)[C@@H](N)C1	inactive
C/C=C/C(=O)N(CC)c1ccccc1C	inactive
COc1ccc2c(c1)CC[C@@H](CN(C)CC(=O)O)[C@H]2c1ccccc1	inactive
COc1ccc(C2CNC(=O)C2)cc1OC1CCCC1 (stereo not given)	inactive
CN1CCN2c3ncccc3Cc3ccccc3C2C1 (stereo not given)	inactive
C[C@@H](N)C1CCC(C(=O)Nc2ccncc2)CC1 (stereo not given in full)	inactive
CN1C(=O)C[C@H](C(=O)N[C@@H](Cc2cnc[nH]2)C(=O)N2CCC[C@@H]2C(N)=O)NC1=O	20.9 µM (active)
CCN1/C(=C/C(C)=O)Sc2ccc(OC)cc21	8.33 µM (active)
O=C(NCC(=O)N1CCCC1)Nc1ccc2cnccc2c1	inactive
N#Cc1cc(NC(=O)Nc2nnc(-c3ccncc3)s2)ccc1-c1cn[nH]c1	inactive
CN1c2ccccc2C(=O)N2CCc3c([nH]c4ccccc34)C21 (stereo not given)	1.32 µM (active)
CNC(=O)c1cc(Oc2ccc3nc(N[C@@H]4CCCC[C@H]4O)sc3c2)ccn1	14.8 µM (active)
CC(C)CC(=O)Nc1n[nH]c2c1CN(C(=O)C1CCN(C)CC1)C2(C)C	5.9 µM (active)
COc1ccc2nc3cc(Cl)ccc3c(Nc3cc(CN4CCCC4)c(O)c(CN4CCCC4)c3)c2n1	10.5 µM (active)
CC1=C(CO)C(=O)O[C@@H]([C@@H](C)[C@H]2CC[C@H]3[C@@H]4C[C@H]5O[C@]56[C@@H](O)C=CC(=O)[C@]6(C)[C@H]4CC[C@]23C)C1	0.372 µM (active)
COc1cc(N2CCC(N)CC2)ccc1Nc1ncc(Cl)c(-c2c[nH]c3ccccc23)n1	8.33 µM (active)

SMILES	Potency
Cc1ccsc1C(=CCCN1CCC[C@@H](C(=O)O)C1)c1sccc1C	inactive
O=c1ccn([C@@H]2O[C@H](CO)[C@H](O)[C@@H]2F)c(=O)[nH]1	inactive
Cc1cc2cc3c(C)cc(=O)oc3c(C)c2o1	inactive
NC(=O)c1cccc2[nH]c(-c3ccc([C@H]4CCCN4)cc3F)nc12	16.6 µM (active)
C=C1[C@H](CO)[C@@H](O)C[C@@H]1n1cnc2c(=O)[nH]c(N)nc21	18.6 µM (active)
COc1ccc2c3n(c(=NC(=O)c4cccnc4)nc2c1OC)CCN3	0.468 µM (active)
CC(C)C(=O)Nc1ncc(-c2cc(C(F)F)nn2-c2c(Cl)cccc2Cl)s1	20.9 µM (active)
C[C@@H](NCCCc1cccc(C(F)(F)F)c1)c1cccc2ccccc12	23.5 µM (active)
Clc1ccc(C2(c3ccc(-c4cn[nH]c4)cc3)CCNCC2)cc1	18.6 µM (active)
O=C(NCC1CCCCN1)c1cc(OCC(F)(F)F)ccc1OCC(F)(F)F (stereo not given)	inactive
CC1(C)[C@@H](O)CC[C@]2(C)[C@H]3C(=O)C=C4[C@@H]5C[C@@](C)(C(=O)O)CC[C@]5(C)CC[C@@]4(C)[C@]3(C)CC[C@@H]12	inactive
COc1ccc2c(OCc3nnc4ccc(-c5ccccc5)nn34)ccnc2c1	inactive
COc1ccc(-c2coc3cc(O)cc(O)c3c2=O)cc1	inactive
O=C(CN1C(=O)C2(CCCC2)NC[C@H]1c1cc(F)cc(F)c1)Nc1ccc2c(c1)C[C@@]1(C2)C(=O)Nc2ncccc21	inactive
O=c1[nH]nc(Sc2ncc([N+](=O)[O-])s2)n1-c1ccc2c(c1)OCCO2	3.32 µM (active)
C[C@H](Nc1ncnc2nc[nH]c12)c1cc2ccc(F)cc2nc1-c1ccccn1	18.6 µM (active)
COC1CCN(C(=O)c2cc(Cc3n[nH]c(=O)c4ccccc34)ccc2F)CC1	18.6 µM (active)
CC(C)n1cnc2c(NCCc3ccc(O)cc3)nc(-c3csc4ccccc34)nc21	20.9 µM (active)
CC[C@@]1(O)C(=O)OCc2c1cc1n(c2=O)Cc2cc3c(CN(C)C)c(O)ccc3nc2-1	0.0209 µM (active)
Cc1ccnc(NS(=O)(=O)c2ccc(NC(=O)Nc3ccc(S(=O)(=O)Nc4nccc(C)n4)cc3)cc2)n1	inactive

Reference: PubChem BioAssay (NCATS)
